Data from PubChem BioAssay (Tox21).
Unmarked numbers belong to inactive results. Inconclusive results are not listed. Entries that show only a call come without a potency. Activity calls are given as the source filed them. Unless noted, calls come from the whole dose curve; as a rule, active = well fitted curve in the direction sought with a large enough effect in the repeat runs; inconclusive = weak or mixed curves; inactive = no such curve, though single readings can be large; an effect the other way counts as inactive or inconclusive.

How the values were obtained:
[1] = A CellTox Green Cytotoxicity Assay to monitor cytotoxicity in HepG2 cells - 40 hour (AID 1224879); note: nearly all actives have a fitted effect of over 40% in size; note: potency is the fitted concentration of half-maximal effect
Procedure, shortened: (§1)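 Fluorescent DNA-binding dye, 600 HepG2 cells/well, 5 h preincubation then compound in DMSO; same plates read at 0–40 h, 37 C.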

[2] = qHTS RealTime-Glo MT Cell Viability Assay in HEK293 cells - 0 hour (AID 1224880); note: top concentration of the series differs between compounds; nearly all actives have a fitted effect of over 45% in size
Procedure, shortened: (§2)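 Measured as luminescence from the same continuously cultured HEK293 wells at successive time points (0, 8, 16, 24, 32, 40 h) after compound addition. Reagent present from seeding; dosing at 5 h; incubation 37 C.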

[3] = A CellTox Green Cytotoxicity Assay to monitor cytotoxicity in HEK293 cells - 32 hour (AID 1224881); note: nearly all actives have a fitted effect of over 40% in size
Procedure, shortened: (§3)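 Homogeneous no-lysis format: HEK293 cell suspension mixed with CellTox Green reagent, seeded, incubated 5 h at 37 C/5% CO2, then dosed by pintool with compound in DMSO.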

[4] = A CellTox Green Cytotoxicity Assay to monitor cytotoxicity in HepG2 cells - 0 hour (AID 1224882); note: nearly all actives have a fitted effect of over 35% in size
Procedure, shortened: as §1

[5] = A CellTox Green Cytotoxicity Assay to monitor cytotoxicity in HEK293 cells - 8 hour (AID 1224884); note: nearly all actives have a fitted effect of over 35% in size
Procedure, shortened: as §3

[6] = qHTS RealTime-Glo MT Cell Viability Assay in HepG2 cells - 16 hour (AID 1224885); note: nearly all actives have a fitted effect of over 50% in size
Procedure, shortened: (§4)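 Viability was tracked continuously by NanoLuc luminescence from prosubstrate reduced by living HepG2 cells, at successive time points over 40 h of compound exposure. Cells with reagent were preincubated 5 h at 37 °C before compound addition.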

[7] = qHTS RealTime-Glo MT Cell Viability Assay in HEK293 cells - 24 hour (AID 1224886); note: top concentration of the series differs between compounds; nearly all actives have a fitted effect of over 50% in size
Procedure, shortened: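 Viability tracked continuously by luminescence as live cells reduce a prosubstrate for NanoLuc; HEK293 cells preincubated 5 h, compound-treated at 37 C, and read at 0, 8, 16, 24, 32 and 40 h.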

[8] = qHTS RealTime-Glo MT Cell Viability Assay in HEK293 cells - 8 hour (AID 1224887); note: top concentration of the series differs between compounds; nearly all actives have a fitted effect of over 50% in size
Procedure, shortened: as §2

[9] = A CellTox Green Cytotoxicity Assay to monitor cytotoxicity in HEK293 cells - 16 hour (AID 1224888); note: nearly all actives have a fitted effect of over 35% in size
Procedure, shortened: as §3

[10] = qHTS RealTime-Glo MT Cell Viability Assay in HepG2 cells - 0 hour (AID 1224889); note: nearly all actives have a fitted effect of over 50% in size
Procedure, shortened: as §4

[11] = A CellTox Green Cytotoxicity Assay to monitor cytotoxicity in HepG2 cells - 8 hour (AID 1224890); note: nearly all actives have a fitted effect of over 45% in size
Procedure, shortened: as §1

[12] = qHTS assay to identify small molecule antagonists of the estrogen receptor alpha (ER-alpha) signaling pathway using the BG1 cell line in the presence of 0.1 nM 17-beta-estradiol - cell viability counter screen (AID 1259241); note: nearly all actives have a fitted effect of over 40% in size
Procedure, shortened: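 Viability in VM7Luc4E2 cells after 22 hr compound exposure under 0.1 nM 17beta-estradiol stimulation, by CellTiter-Fluor.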

[13] = qHTS assay to identify small molecule antagonists of the androgen receptor (AR) signaling pathway using the MDA cell line in the presence of 0.5 nM R1881 - cell viability counter screen (AID 1259242); note: nearly all actives have a fitted effect of over 45% in size
Procedure, shortened: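 Human breast carcinoma MDA-kb2 cells, cultured without CO2, receive compounds alongside 0.5 nM (final) R1881 agonist. After 16 hr at 37C, viability is taken as live-cell protease signal.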

[14] = qHTS assay to identify small molecule HDAC inhibitors (AID 1259364);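 note: wild-type HCT-116 cells with endogenous class I/II HDAC activity; top concentration of the series differs between compounds; nearly all actives have a fitted effect of over 45% in size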
Procedure, shortened: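 After a 2 hr compound incubation (37C, 5% CO2), HCT-116 cells seeded at 1,500/well the day before received HDAC-Glo reagent; signal read as luminescence after 30 min at room temperature.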

[15] = qHTS assay to identify small molecule HDAC inhibitors - cell viability counter screen (AID 1259365)
Procedure, shortened: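 Cytotoxicity was gauged in wild-type HCT-116 cells after a brief 2hr treatment with DMSO-dissolved compounds at 37C and 5% CO2, using CellTiter-Glo luminescence developed for 30min at room temperature.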

[16] = A CellTox Green Cytotoxicity Assay to monitor cytotoxicity in HepG2 cells - 32 hour (AID 1224883); note: nearly all actives have a fitted effect of over 50% in size
Procedure, shortened: as §1

[17] = biological target: Androgen receptor (Homo sapiens) (UniProt P10275); assay: qHTS assay to identify small molecule antagonists of the androgen receptor (AR) signaling pathway using the MDA cell line in the presence of 0.5 nM R1881 (AID 1259243); note: nearly all actives have a fitted effect of over 50% in size
Androgen receptor (Homo sapiens), sequence (P10275 whole entry, looked up): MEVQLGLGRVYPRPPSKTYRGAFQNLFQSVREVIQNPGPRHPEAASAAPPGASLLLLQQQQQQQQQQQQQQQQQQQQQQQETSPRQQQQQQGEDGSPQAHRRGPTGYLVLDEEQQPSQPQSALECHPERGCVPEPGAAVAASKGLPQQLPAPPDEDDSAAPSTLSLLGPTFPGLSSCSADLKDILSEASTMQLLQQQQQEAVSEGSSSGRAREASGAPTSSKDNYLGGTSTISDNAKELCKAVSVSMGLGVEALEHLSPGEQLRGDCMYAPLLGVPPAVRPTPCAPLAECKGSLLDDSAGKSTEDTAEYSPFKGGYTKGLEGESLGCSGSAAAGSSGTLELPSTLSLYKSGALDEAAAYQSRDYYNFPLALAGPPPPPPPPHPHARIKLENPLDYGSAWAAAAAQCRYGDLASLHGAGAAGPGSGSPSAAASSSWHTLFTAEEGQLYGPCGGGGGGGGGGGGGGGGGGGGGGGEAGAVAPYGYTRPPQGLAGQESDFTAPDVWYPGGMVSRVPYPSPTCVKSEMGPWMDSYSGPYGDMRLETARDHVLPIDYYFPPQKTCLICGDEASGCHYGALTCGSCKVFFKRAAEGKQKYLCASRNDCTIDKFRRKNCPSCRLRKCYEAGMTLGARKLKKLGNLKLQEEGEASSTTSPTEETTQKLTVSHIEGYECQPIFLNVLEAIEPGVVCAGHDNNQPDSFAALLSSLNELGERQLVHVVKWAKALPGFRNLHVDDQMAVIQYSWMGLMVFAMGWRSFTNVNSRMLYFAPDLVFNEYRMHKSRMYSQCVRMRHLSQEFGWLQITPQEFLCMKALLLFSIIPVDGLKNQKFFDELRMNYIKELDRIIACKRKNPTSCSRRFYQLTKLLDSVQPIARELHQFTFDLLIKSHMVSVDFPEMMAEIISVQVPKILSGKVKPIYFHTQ
Procedure, shortened: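 Cells: MDA-kb2 (MMTV-luc). Stimulus: 0.5 nM R1881. Time: 16 hr, 37C, no CO2. Detection: ONE-Glo luminescence after 30 min at RT.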

[18] = biological target: Estrogen receptor (Homo sapiens) (UniProt P03372); assay: qHTS assay to identify small molecule antagonists of the estrogen receptor alpha (ER-alpha) signaling pathway using the BG1 cell line in the presence of 0.1 nM 17-beta-estradiol (AID 1259244); note: nearly all actives have a fitted effect of over 50% in size
Estrogen receptor (Homo sapiens), sequence (P03372 whole entry, looked up): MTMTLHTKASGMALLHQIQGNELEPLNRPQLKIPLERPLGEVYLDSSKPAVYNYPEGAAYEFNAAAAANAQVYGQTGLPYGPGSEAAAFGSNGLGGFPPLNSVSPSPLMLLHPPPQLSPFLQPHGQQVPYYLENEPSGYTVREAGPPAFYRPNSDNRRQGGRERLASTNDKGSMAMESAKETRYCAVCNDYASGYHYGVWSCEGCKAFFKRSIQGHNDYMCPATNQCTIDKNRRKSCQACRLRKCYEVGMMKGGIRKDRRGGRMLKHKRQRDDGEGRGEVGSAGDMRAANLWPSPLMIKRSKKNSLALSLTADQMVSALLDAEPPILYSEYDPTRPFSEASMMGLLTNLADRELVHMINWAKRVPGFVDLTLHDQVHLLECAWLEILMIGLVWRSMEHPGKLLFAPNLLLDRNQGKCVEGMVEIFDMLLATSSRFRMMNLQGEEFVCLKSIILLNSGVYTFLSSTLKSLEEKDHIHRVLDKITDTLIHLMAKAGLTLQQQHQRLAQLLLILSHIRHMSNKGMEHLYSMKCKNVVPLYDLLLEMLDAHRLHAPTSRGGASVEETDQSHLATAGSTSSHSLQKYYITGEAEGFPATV
Procedure, shortened: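 Seeding of stripped-serum-adapted VM7Luc4E2 cells, 24 h attachment, compound transfer, then 0.1 nM final 17beta-estradiol; after 22 h incubation, ONE-Glo reagent and luminescence reading.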

[19] = qHTS assay to identify small molecule phospholipidosis (PLD) inducers (AID 1259344; active = well fitted curve in the direction sought with a large enough effect; an effect the other way counts as inactive or inconclusive)
Procedure, shortened: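 Read-out is LipidTOX Red fluorescence (ex 595/em 615) imaged in HepG2 cells after 24 h compound exposure at 37 C, with Hoechst nuclear counterstain (ex 352/em 461) allowing per-cell normalisation.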

Row | Structure (SMILES) | Potency [1] | Potency [2] | Potency [3] | Potency [4] | Potency [5] | outcome [6] | outcome [7] | outcome [8] | Potency [9] | Potency [10] | Potency [11] | outcome [12] | outcome [13] | Potency [14] | outcome [15] | Potency [16] | Potency [17] | outcome [18] | Potency [19]
1 | CCCCCCCCOCCC#N | 15.5 µM (active) | inactive | inactive | inactive | inactive | inactive | inactive | inactive | inactive | inactive | inactive | inactive | inactive | inactive | inactive | – | – | – | –
2 | N[C@H]1C(O)O[C@H](CO)[C@@H](O)[C@@H]1O (some centres undefined) | inactive | inactive | inactive | inactive | inactive | inactive | inactive | inactive | – | inactive | inactive | inactive | inactive | inactive | inactive | inactive | inactive | inactive | inactive
3 | COc1cc(NS(=O)(=O)c2ccc(N)cc2)ncn1 | inactive | inactive | inactive | inactive | inactive | inactive | inactive | inactive | inactive | inactive | inactive | inactive | inactive | – | inactive | inactive | – | – | inactive
4 | C=C(C)C(=O)OCCOC1CC2CC1C1C=CCC21 (centres undefined) | inactive | inactive | inactive | inactive | inactive | inactive | inactive | inactive | inactive | inactive | inactive | inactive | inactive | inactive | inactive | inactive | – | – | –
5 | C=C(C)C(=O)OCCCC | inactive | inactive | inactive | inactive | inactive | inactive | inactive | inactive | – | – | inactive | inactive | inactive | inactive | inactive | inactive | inactive | – | –
6 | CO/N=C(\C(=O)O)c1csc(NC(=O)CCl)n1 | inactive | inactive | inactive | inactive | inactive | inactive | inactive | inactive | inactive | inactive | inactive | inactive | inactive | inactive | inactive | inactive | – | – | –
7 | CCOC(=O)c1ccc(N(C)C)cc1 | inactive | inactive | inactive | inactive | – | inactive | inactive | inactive | inactive | – | – | inactive | inactive | – | inactive | inactive | – | inactive | –
8 | CCCCN1C(=O)c2ccccc2C1=O | – | inactive | inactive | inactive | inactive | inactive | inactive | inactive | inactive | inactive | inactive | inactive | inactive | inactive | inactive | – | – | inactive | –
